Unmarked numbers belong to inactive results.
Test system: Vero E6 infected with SARS-CoV-2
Experiment: inhibition of SARS-CoV-2 cytopathic effect; higher = more antiviral protection, active = above 15
Settings: 833.33 nM; 48 h

| Compound | inhibition of SARS-CoV-2 cytopathic effect [%] |
| --- | --- |
| CCCC[C@H]1OC(=O)c2ccccc21 [butylphthalide] | 1.5 |
| CCN(CC)CCCCNc1ncc2cc(-c3cc(OC)cc(OC)c3)c(NC(=O)NC(C)(C)C)nc2n1 | -4.96 |
| C[C@H](Cc1ccc(O)c(O)c1)[C@@H](C)Cc1ccc(O)c(O)c1 [masoprocol] | -1.7 |
| CN=C(N)NCCC[C@H](N)C(=O)O [L-monomethylarginine] | 1.39 |
| O=C(Oc1ccccc1)c1ccccc1O [phenyl-salicylate] | 3.43 |
| Cc1nnc2ccc(-c3cccc(C(F)(F)F)c3)nn12 | 1.93 |
| C=CC(=O)Nc1cccc(Nc2nc(Nc3ccc(N4CCN(C(C)=O)CC4)cc3OC)ncc2C(F)(F)F)c1 [rociletinib] | -2.42 |
| CC(C)[C@H](O)C(=O)N[C@@H](C)C(=O)N[C@@H]1C(=O)N(C)CCc2ccccc21 [semagacestat] | -1.76 |

Same assay, conditions: 10000 nM; 48 h

| Compound | inhibition of SARS-CoV-2 cytopathic effect |
| --- | --- |
| Cc1c(C(=O)NN2CCOCC2)nn(-c2ccc(Cl)cc2Cl)c1-c1ccc(I)cc1 | 1.16% |
| CN(C)CCn1cc(S(=O)(=O)c2cccc(F)c2)c2cccnc21 | -1.97% |
| CCOC(=O)c1ccccc1OC(N)=O [ethyl-2-(carbamoyloxy)benzoate] | -3.35% |
| O=C(O)Cc1sc(-c2ccccc2)nc1-c1ccc(Cl)cc1 [fentiazac] | 1.91% |
| O.O.O.O.O=C([O-])CC(O)(CC(=O)[O-])C(=O)[O-].[Li+].[Li+].[Li+] [lithium-citrate] | 1.33% |
| COc1ccnc2[nH]cc(C(=O)C(=O)N3CCN(C(=O)c4ccccc4)C[C@H]3C)c12 | 1.74% |
| Cc1cc(SCc2sc(-c3ccc(C(F)(F)F)c(F)c3)nc2C)ccc1OCC(=O)O | -1.19% |
| CCC(=O)[C@@]1(C)[C@H](C)C[C@H]2[C@@H]3CCC4=CC(=O)C=C[C@]4(C)[C@H]3[C@@H](O)C[C@@]21C [rimexolone] | -2.54% |
| Cn1ccc2cc(NC(=O)Nc3cccnc3)ccc21 | 1.94% |
| C[S+](CC[C@H](N)C(=O)O)C[C@H]1O[C@@H](n2cnc3c(N)ncnc32)[C@H](O)[C@@H]1O (some centres not stated) [ademetionine] | 0.19% |
| CCN(CC)C(=O)[C@@]1(c2ccccc2)C[C@H]1CN [milnacipran] | 1.05% |
| COc1cc2c(Oc3ccc(NC(=O)C4(C(=O)Nc5ccc(F)cc5)CC4)cc3F)ccnc2cc1OCCCN1CCOCC1 [foretinib] | -22.4% |
| O=c1sn(-c2cccc3ccccc23)c(=O)n1Cc1ccccc1 [tideglusib] | -0.03% |
| CCC(=O)N1CCOc2c(cc(-c3ccc(OC)c(OC)c3)cc2OC[C@H]2CCCN(C)C2)C1 | 0.51% |
| COCC1(CO)C(=O)C2CCN1CC2 (configuration not stated) | 4.84% |
| C[C@@H]1CC[C@@]2(OC1)O[C@H]1C[C@H]3[C@@H]4CC=C5C[C@@H](O[C@@H]6O[C@H](CO)[C@@H](O[C@@H]7O[C@@H](C)[C@H](O)[C@@H](O)[C@H]7O)[C@H](O)[C@H]6O[C@@H]6O[C@@H](C)[C@H](O)[C@@H](O)[C@H]6O)CC[C@]5(C)[C@H]4CC[C@]3(C)[C@H]1[C@@H]2C [dioscin] | -12.2% |
| CS(=O)(=O)c1cc(F)cc2c3c(n(Cc4ccc(Cl)cc4)c12)[C@@H](CC(=O)O)CC3 [laropiprant] | 2.04% |
| CCC(=O)NS(=O)(=O)c1ccc(-c2c(-c3ccccc3)noc2C)cc1 [parecoxib] | -1.54% |
| C[C@H](CCC(=O)O)[C@H]1CC[C@H]2[C@@H]3CC[C@@H]4C[C@H](O)CC[C@]4(C)[C@H]3CC[C@]12C [lithocholic-acid] | -0.77% |
| CCOc1cn(-c2ccc(F)cc2C)nc1C(=O)Nc1ccc(Oc2ccnc3cc(OC)c(OC)cc23)c(F)c1 | -1.4% |

| Compound | inhibition of SARS-CoV-2 cytopathic effect |
| --- | --- |
| CCC(C/C=C/c1ccccc1)(c1ccccc1)N(C)CC1CC1 (configuration not stated) [igmesine] | 6.93% |
| c1ccc2c(c1)[I+]c1ccccc1-2 [diphenyleneiodonium] | 0.37% |
| Cc1c(C(=O)N2CCOc3ccc(-c4ccc(N)nc4)cc3C2)ccc(S(C)(=O)=O)c1F | 1.3% |
| CCOC(=O)NNc1ccc(N(CC)CC(C)O)nn1 (configuration not stated) [cadralazine] | 0.1% |
| Cn1cc(-c2ccc3nnc(Sc4ccc5ncccc5c4)n3n2)cn1 | 3.33% |
| COc1ccccc1C(=O)Nc1cccc(NC(=O)c2cccc(C)c2)c1 | 1.77% |
| CCO[C@@H](Cc1ccc(OCCc2ccc(OS(C)(=O)=O)cc2)cc1)C(=O)O [tesaglitazar] | 1.52% |
| CC1=C(/C=C/C(=C/C=C/C(C)=C/C(=O)O)c2ccc(C)cc2)C(C)(C)CCC1 | 6.23% |
| CS(=O)(=O)n1cc2c(n1)CN([C@H]1CO[C@H](c3cc(F)ccc3F)[C@@H](N)C1)C2 [omarigliptin] | 0.42% |
| O=C(O)c1nn(Cc2ccc(Cl)cc2Cl)c2ccccc12 [lonidamine] | -0.94% |
| Cc1nc(-c2ccc(OCC(C)C)c(C#N)c2)sc1C(=O)O [febuxostat] | 1.58% |
| CCCC[C@H]1OC(=O)c2ccccc21 [butylphthalide] | 0.31% |
| CCN(CC)CCCCNc1ncc2cc(-c3cc(OC)cc(OC)c3)c(NC(=O)NC(C)(C)C)nc2n1 | 45.1% (active) |
| C[C@H](Cc1ccc(O)c(O)c1)[C@@H](C)Cc1ccc(O)c(O)c1 [masoprocol] | 12% |
| CN=C(N)NCCC[C@H](N)C(=O)O [L-monomethylarginine] | -1.85% |
| O=C(Oc1ccccc1)c1ccccc1O [phenyl-salicylate] | 5.08% |
| Cc1nnc2ccc(-c3cccc(C(F)(F)F)c3)nn12 | 2.16% |
| C=CC(=O)Nc1cccc(Nc2nc(Nc3ccc(N4CCN(C(C)=O)CC4)cc3OC)ncc2C(F)(F)F)c1 [rociletinib] | -11.9% |
| CC(C)[C@H](O)C(=O)N[C@@H](C)C(=O)N[C@@H]1C(=O)N(C)CCc2ccccc21 [semagacestat] | -3.08% |
